Several values for one entry are separate records, joined by “and”; a condition that tells them apart may be missing. Equal values may be shown once. Results filed as inconclusive are left out. Activity calls are given as the source filed them. Unless noted, the call rests on the fitted dose curve; in most records, active means well fitted curve in the direction sought with a large enough effect in the repeat runs; inconclusive means weak or mixed curves; inactive means no such curve, though single readings can be large; an effect the other way counts as inactive or inconclusive.
Key:
[1] = qHTS assay to identify small molecule antagonists of the glucocorticoid receptor (GR) signaling pathway - cell viability counter screen (AID 720693); further: nearly all actives have a fitted effect of over 55% in size; further: potency means the concentration at half of the fitted maximal effect
[2] = qHTS assay for identifying genotoxic compounds that show differential cytotoxicity against isogenic chicken DT40 cell lines with known DNA damage response pathways - wild type cell line (AID 743012); further: nearly all actives have a fitted effect of over 60% in size; further: potency means the concentration at half of the fitted maximal effect
Summary of the method: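 Cytotoxicity in repair-proficient parental chicken DT40 cells serves as the comparator for Rad54/Ku70- and Rev3-deficient lines. Cells were exposed to compounds for 40 h at 37 C/5% CO2, and ATP-based luminescence (CellTiter-Glo) measured viability.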

[3] = qHTS assay for identifying genotoxic compounds that show differential cytotoxicity against isogenic chicken DT40 cell lines with known DNA damage response pathways - Rev3 mutant cell line (AID 743014); further: nearly all actives have a fitted effect of over 55% in size; further: potency means the concentration at half of the fitted maximal effect
[4] = qHTS assay for identifying genotoxic compounds that show differential cytotoxicity against isogenic chicken DT40 cell lines with known DNA damage response pathways - Rad54/Ku70 mutant cell line (AID 743015); further: nearly all actives have a fitted effect of over 60% in size; further: potency means the concentration at half of the fitted maximal effect
[5] = qHTS assay to identify small molecule antagonists of the estrogen receptor alpha (ER-alpha) signaling pathway - cell viability counter screen (AID 743074; calls by dose curve;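 further: HEK293 cells carrying ER-alpha-UAS-bla reporter stimulated with 17beta-estradiol; on the % scale 0 is the no-effect control and ±100 the full control effect; nearly all actives have a fitted effect of over 45% in size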)
[6] = molecular target: Estrogen receptor (Homo sapiens) (UniProt P03372); assay: qHTS assay to identify small molecule agonists of the estrogen receptor alpha (ER-alpha) signaling pathway (AID 743075; calls by dose curve;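 further: HEK293 GripTite cells with ER-alpha and UAS-driven beta-lactamase reporter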; further: potency means the concentration at half of the fitted maximal effect; on activation: on the % scale 0 is the no-effect control and ±100 the full control effect); conditions: HEK293 ER-alpha-UAS-bla, beta-lactamase FRET ratio, 18 h; activation: at 70.1 µM (top of the series)
Chain of Estrogen receptor (Homo sapiens) (P03372 whole entry, looked up): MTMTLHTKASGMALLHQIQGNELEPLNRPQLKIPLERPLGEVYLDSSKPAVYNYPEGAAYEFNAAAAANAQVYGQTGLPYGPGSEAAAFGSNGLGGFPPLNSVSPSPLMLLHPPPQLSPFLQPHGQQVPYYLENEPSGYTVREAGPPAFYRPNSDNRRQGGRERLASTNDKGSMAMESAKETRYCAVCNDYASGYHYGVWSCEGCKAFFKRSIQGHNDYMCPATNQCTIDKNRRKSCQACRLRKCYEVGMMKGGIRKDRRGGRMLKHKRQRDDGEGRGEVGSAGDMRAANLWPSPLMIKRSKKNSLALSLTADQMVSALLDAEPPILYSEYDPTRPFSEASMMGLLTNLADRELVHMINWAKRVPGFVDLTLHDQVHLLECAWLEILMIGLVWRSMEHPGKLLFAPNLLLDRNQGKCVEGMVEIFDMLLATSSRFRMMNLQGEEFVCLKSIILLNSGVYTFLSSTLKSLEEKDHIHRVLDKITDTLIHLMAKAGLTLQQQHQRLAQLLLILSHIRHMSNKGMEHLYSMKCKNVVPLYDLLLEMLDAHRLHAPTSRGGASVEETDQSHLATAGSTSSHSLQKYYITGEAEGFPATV

[7] = molecular target: Estrogen receptor (Homo sapiens) (UniProt P03372); assay: qHTS assay to identify small molecule agonists of the estrogen receptor alpha (ER-alpha) signaling pathway using the BG1 cell line (AID 743079); conditions: BG1Luc4E2 cells, ERE-luciferase agonist, 22 h; further: nearly all actives have a fitted effect of over 20% in size; further: potency means the concentration at half of the fitted maximal effect; on activation: on the % scale 0 is the no-effect control and ±100 the full control effect
[8] = qHTS assay to identify small molecule antagonists of the estrogen receptor alpha (ER-alpha) signaling pathway using the BG1 cell line (AID 743080; calls by dose curve;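 further: BG1 cells stimulated with 17beta-estradiol alongside compound; on the % scale 0 is the no-effect control and ±100 the full control effect; nearly all actives have a fitted effect of over 25% in size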)
Summary of the method: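 BG1Luc4E2, endogenous ER-alpha, 4xERE-luc; 5 d charcoal-stripped FBS, phenol red free; 24 h plating; cpd + 17beta-estradiol 21.5 h, 37 C/5% CO2; CellTiter-Fluor viability 30 min, then ONE-Glo luciferase 30 min RT.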

[9] = qHTS assay to identify small molecule antagonists of the estrogen receptor alpha (ER-alpha) signaling pathway using the BG1 cell line - cell viability counter screen (AID 743081);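 further: compound given together with 17beta-estradiol as the ER stimulus; nearly all actives have a fitted effect of over 45% in size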; further: potency means the concentration at half of the fitted maximal effect
Aromatase (Homo sapiens) = Aromatase (Homo sapiens) (UniProt P11511); assay: qHTS assay to identify aromatase inhibitors (AID 743083); further: nearly all actives have a fitted effect of over 55% in size; further: potency means the concentration at half of the fitted maximal effect
Chain of Aromatase (Homo sapiens) (P11511 whole entry, looked up): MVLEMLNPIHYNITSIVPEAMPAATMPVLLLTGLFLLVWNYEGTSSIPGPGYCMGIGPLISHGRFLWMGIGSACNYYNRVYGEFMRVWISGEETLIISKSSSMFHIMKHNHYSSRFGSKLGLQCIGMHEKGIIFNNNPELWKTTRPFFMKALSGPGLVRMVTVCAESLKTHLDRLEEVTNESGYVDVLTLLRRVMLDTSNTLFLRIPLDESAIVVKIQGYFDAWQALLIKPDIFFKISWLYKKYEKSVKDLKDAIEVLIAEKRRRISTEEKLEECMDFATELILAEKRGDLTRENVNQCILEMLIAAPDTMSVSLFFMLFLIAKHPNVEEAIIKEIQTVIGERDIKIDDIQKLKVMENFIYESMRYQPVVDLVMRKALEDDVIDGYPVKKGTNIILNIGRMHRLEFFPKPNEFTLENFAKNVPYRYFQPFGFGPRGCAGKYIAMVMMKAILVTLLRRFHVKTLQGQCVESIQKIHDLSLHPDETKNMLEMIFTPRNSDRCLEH

[10] = qHTS assay to identify aromatase inhibitors - cell viability counter screen (AID 743084);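 further: cells stimulated with testosterone during compound exposure; nearly all actives have a fitted effect of over 55% in size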; further: potency means the concentration at half of the fitted maximal effect
[11] = qHTS assay to identify small molecule antagonists of the androgen receptor (AR) signaling pathway - cell viability counter screen (AID 743033; further: nearly all actives have a fitted effect of over 45% in size; further: potency means the concentration at half of the fitted maximal effect)
[12] = qHTS assay to identify small molecule antagonists of the androgen receptor (AR) signaling pathway using the MDA cell line - cell viability counter screen (AID 743041; further: nearly all actives have a fitted effect of over 45% in size; further: potency means the concentration at half of the fitted maximal effect)
Summary of the method: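 In this qHTS counter assay, fluorescence intensity after CellTiter-Fluor addition indicated viability of MDA-kb2 AR-luc cells given compounds and R1881 for 16 h at 37C.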

[13] = qHTS assay to identify small molecule antagonists of the thyroid receptor (TR) signaling pathway - cell viability counter screen (AID 743064); further: nearly all actives have a fitted effect of over 50% in size; further: potency means the concentration at half of the fitted maximal effect
Summary of the method: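 In rat pituitary GH3.TRE-Luc reporter cells co-exposed to compound and 1 nM T3 for 23.5 h, cytotoxicity was assessed with CellTiter-Fluor in the same wells, read by fluorescence.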

[14] = qHTS assay to identify small molecule antagonists of the thyroid receptor (TR) signaling pathway (AID 743065); further: nearly all actives have a fitted effect of over 55% in size; further: potency means the concentration at half of the fitted maximal effect
Summary of the method: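 GH3.TRE-Luc rat pituitary cells carrying two TR response elements driving luciferase were plated for 4 h, given compound plus 1 nM T3 (final), and incubated 23.5 h at 37 C. ONE-Glo luminescence measured reporter inhibition; CellTiter-Fluor fluorescence tracked cytotoxicity.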

[15] = tested on: thyroid hormone receptor (rat, GH3 cells); assay: qHTS assay to identify small molecule agonists of the thyroid receptor (TR) signaling pathway (AID 743066; calls by dose curve; further: on the % scale 0 is the no-effect control and ±100 the full control effect)
[16] = molecular target: Androgen receptor (Homo sapiens) (UniProt P10275); assay: qHTS assay to identify small molecule agonists of the androgen receptor (AR) signaling pathway using the MDA cell line (AID 743040; further: on the % scale 0 is the no-effect control and ±100 the full control effect; nearly all actives have a fitted effect of over 20% in size)
Chain of Androgen receptor (Homo sapiens) (P10275 whole entry, looked up): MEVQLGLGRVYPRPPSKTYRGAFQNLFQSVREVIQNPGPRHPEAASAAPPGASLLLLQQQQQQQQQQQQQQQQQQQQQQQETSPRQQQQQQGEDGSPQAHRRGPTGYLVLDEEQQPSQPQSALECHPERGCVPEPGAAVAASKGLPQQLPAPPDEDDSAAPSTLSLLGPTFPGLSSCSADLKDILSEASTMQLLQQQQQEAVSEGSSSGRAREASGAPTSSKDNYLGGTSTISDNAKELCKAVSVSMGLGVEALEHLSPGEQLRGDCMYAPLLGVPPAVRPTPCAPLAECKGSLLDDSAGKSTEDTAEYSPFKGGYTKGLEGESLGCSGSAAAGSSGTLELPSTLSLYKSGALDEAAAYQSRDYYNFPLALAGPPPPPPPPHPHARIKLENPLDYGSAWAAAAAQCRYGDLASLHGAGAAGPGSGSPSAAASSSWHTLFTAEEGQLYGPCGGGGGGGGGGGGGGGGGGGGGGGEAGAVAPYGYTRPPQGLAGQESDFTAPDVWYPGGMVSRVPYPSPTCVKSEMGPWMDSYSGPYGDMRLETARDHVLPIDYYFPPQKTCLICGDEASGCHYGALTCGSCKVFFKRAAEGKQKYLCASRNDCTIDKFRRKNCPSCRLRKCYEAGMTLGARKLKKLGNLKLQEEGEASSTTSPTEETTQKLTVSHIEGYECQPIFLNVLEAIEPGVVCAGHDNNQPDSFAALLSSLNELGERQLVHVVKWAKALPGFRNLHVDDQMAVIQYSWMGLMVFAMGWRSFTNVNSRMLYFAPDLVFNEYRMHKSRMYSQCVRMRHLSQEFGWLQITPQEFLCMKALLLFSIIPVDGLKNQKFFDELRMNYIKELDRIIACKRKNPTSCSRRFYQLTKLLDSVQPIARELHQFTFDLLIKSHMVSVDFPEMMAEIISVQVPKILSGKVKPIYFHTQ
Summary of the method: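 Cell-based luciferase reporter: MDA-kb2, MMTV promoter (AR + GR response elements). 16 h compound exposure at 37C; ONE-Glo, 30 min RT, luminescence.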

[17] = molecular target: Androgen receptor (Homo sapiens) (UniProt P10275); assay: qHTS assay to identify small molecule antagonists of the androgen receptor (AR) signaling pathway using the MDA cell line (AID 743042; further: nearly all actives have a fitted effect of over 55% in size; further: potency means the concentration at half of the fitted maximal effect)
Summary of the method: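 MDA-kb2 cells (human breast carcinoma, stably carrying an MMTV-luciferase reporter responsive to AR and GR) were plated at 3,000 cells/well and preincubated 5 hr at 37C, then given compound plus R1881 agonist for 16 h. ONE-Glo luminescence was read.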

[18] = molecular target: Estrogen receptor (Homo sapiens) (UniProt P03372); assay: qHTS assay to identify small molecule antagonists of the estrogen receptor alpha (ER-alpha) signaling pathway (AID 743069; active means well fitted curve in the direction sought with a large enough effect in the signal ratio in the repeat runs, not every such curve was filed as active; the % refers to the signal ratio; further: on the % scale 0 is the no-effect control and ±100 the full control effect)
Summary of the method: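 A 17beta-estradiol challenge was applied right after compound transfer to ER-alpha-UAS-bla HEK293 cells previously kept in charcoal-stripped serum. Plates stood 18 hr at 37C and 5% CO2; fluorescence was read following 2 hr FRET substrate loading at room temperature.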

[19] = molecular target: Androgen receptor (Homo sapiens) (UniProt P10275); assay: qHTS assay to identify small molecule antagonists of the androgen receptor (AR) signaling pathway (AID 743035; active means well fitted inhibition curve with a large enough effect in the signal ratio in the repeat runs, not every such curve was filed as active; the % refers to the signal ratio; further: potency means the concentration at half of the fitted maximal effect)
Summary of the method: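 Steps: seed AR-UAS-bla GripTite HEK293 cells, incubate 4 h at 37C; pin in test compound, then add agonist R1881; incubate 16 h at 37C; add LiveBLAzer B/G FRET substrate, 2 h at room temperature; read fluorescence.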

Fc1ccc(C(c2ccc(F)cc2)N2CCN(C/C=C/c3ccccc3)CC2)cc1
inactive: Potency [1] | Potency [5] | Potency [6] | activation ([7]; at 70.3 µM (top of the series)) -22.9% | Potency [8] | Potency [9] | Potency (Aromatase (Homo sapiens)) | Potency [10]
active: Potency [2] 10.6 µM | Potency [3] 13.3 µM | Potency [4] 11.9 µM

C=CC(=O)OCCn1c(=O)n(CCOC(=O)C=C)c(=O)n(CCOC(=O)C=C)c1=O
inactive: Potency [1] | Potency [15]
active: Potency [2] 2.73 µM | Potency [4] 2.43 µM | Potency [11] 15.5 µM | Potency [12] 30.6 µM | Potency [13] 5.45 µM | Potency [14] 4.86 µM | Potency [9] 54.5 µM | Potency (Aromatase (Homo sapiens)) 13.7 µM | Potency [10] 13.7 µM

O=C1CCCc2c1cc1ccc3cccc4ccc2c1c34
active: Potency [7] 3.9 µM
inactive: Potency [1] | Potency [2] | Potency [4] | Potency [11] | Potency [16] | Potency [12] | Potency [17] | Potency [13] | Potency [5] | Potency [9] | Potency (Aromatase (Homo sapiens)) | Potency [10]

CC(C)CCCCCCCCCCCCCCC(=O)O
inactive: Potency [1] | Potency [2] | Potency [3] | Potency [11] | Potency [12] | Potency [13] | Potency [15] | Potency [5] | Potency [9] | Potency (Aromatase (Homo sapiens)) | Potency [10]

OCCN(CCO)c1nc(N2CCCCC2)c2nc(N(CCO)CCO)nc(N3CCCCC3)c2n1
inactive: Potency [1] | Potency [11] | Potency [16] | Potency [17] | Potency [15] | Potency [5] | Potency (Aromatase (Homo sapiens))
active: Potency [2] 11.9 µM | Potency [4] 10.6 µM | Potency [14] 23.7 µM

O=C(Oc1cccc2cccnc12)c1ccccc1
inactive: Potency [1] | Potency [18] | Potency [5] | Potency [6] | Potency [8] | Potency [9]
active: Potency [2] 2.66 µM | Potency [3] 2.98 µM | Potency [11] 7.56 µM | Potency [12] 6.99 µM | Potency [13] 13.3 µM | Potency [14] 13.3 µM | Potency (Aromatase (Homo sapiens)) 18.8 µM | Potency [10] 21.1 µM

Cc1cc(N)c(S(=O)(=O)O)cc1Cl
inactive: Potency [1] | Potency [2] | Potency [3] | Potency [11] | Potency [14] | Potency [15] | Potency [5] | Potency [9] | Potency (Aromatase (Homo sapiens)) | Potency [10]

[O-][n+]1ccccc1SSc1cccc[n+]1[O-]
active: Potency [2] 0.0596 µM | Potency [3] 0.0668 µM | Potency [11] 0.169 µM | Potency [12] 1.56 µM | Potency [17] 1.19 µM | Potency [13] 0.266 µM | Potency [14] 0.211 µM | Potency (Aromatase (Homo sapiens)) 0.15 µM | Potency [10] 0.188 µM
inactive: Potency [1] | Potency [16] | Potency [6] | Potency [9]

Fc1ccc([C@@H]2CCNC[C@H]2COc2ccc3c(c2)OCO3)cc1
active: Potency [2] 3.76 µM | Potency [3] 7.5 µM | Potency [11] 8.49 µM | Potency [19] 13.4 µM | Potency [12] 18.8 µM | Potency [17] 21.1 µM | Potency [13] 11.9 µM | Potency [14] 10.6 µM
inactive: Potency [1] | Potency [16] | Potency [6] | Potency [8]

Cc1cccc(CN2CCN(C(c3ccccc3)c3ccc(Cl)cc3)CC2)c1 (configuration not stated)
inactive: Potency [1] | Potency [11] | Potency [12] | Potency [18] | Potency [5] | Potency [6] | activation ([7]; at 32.5 µM (top of the series)) -3.05% | Potency [8] | Potency [9] | Potency (Aromatase (Homo sapiens)) | Potency [10]
active: Potency [2] 9.02 µM | Potency [4] 9.02 µM | Potency [13] 12.7 µM

COc1cccc2c1C(=O)c1c(O)c3c(c(O)c1C2=O)C[C@@](O)(C(=O)CO)C[C@@H]3O[C@H]1C[C@H](N)[C@H](O[C@@H]2CCCCO2)[C@H](C)O1
active: Potency [1] 21.3 µM | Potency [2] 0.188 µM | Potency [3] 0.237 µM | Potency [19] 8.49 µM | Potency [17] 4.22 µM | Potency [13] 1.68 µM | Potency [14] 0.841 µM | Potency [6] 4.25 µM [activator] | Potency [9] 9.44 µM | Potency [10] 13.3 µM
inactive: Potency [11] | Potency [16] | Potency [5] | Potency (Aromatase (Homo sapiens))

Cc1[nH]cnc1C[C@H]1CCc2c(C)c3ccccc3n2C1=O
inactive: Potency [1] | Potency [5] | Potency [9] | Potency (Aromatase (Homo sapiens)) | Potency [10]
active: Potency [2] 13.3 µM and 26.6 µM | Potency [3] 29.8 µM and 21.2 µM | Potency [4] 23.7 µM | Potency [13] 13.3 µM | Potency [14] 23.7 µM and 13.3 µM

CN(C)[C@@H]1C(=O)C(C(N)=O)=C(O)[C@@]2(O)C(=O)C3=C(O)c4c(O)ccc(Cl)c4[C@@H](O)[C@H]3C[C@@H]12
inactive: Potency [1] | Potency [2] | Potency [4] | Potency [11] | Potency [12] | Potency [14] | Potency [15] | Potency [5] | Potency [9] | Potency (Aromatase (Homo sapiens)) | Potency [10]

Nc1ccccc1O
active: Potency [2] 7.59 µM | Potency [3] 6.77 µM | Potency [12] 53.8 µM | Potency [13] 26.9 µM | Potency [14] 42.7 µM | Potency (Aromatase (Homo sapiens)) 67.7 µM | Potency [10] 67.7 µM
inactive: Potency [1] | Potency [11] | Potency [15] | Potency [18] | Potency [5] | Potency [6]

Reference: PubChem BioAssay (Tox21)
